Legend:
Assay in all cases: log2 ratio of Biotin-Ahx-Ub-VS probe labelling (fragment/DMSO); higher = less target engagement (more negative = stronger competition), active = hit call of the paper (q ≤ 0.05, log2 ratio ≤ -1)
Details in all cases: compound concentration: 200 uM; treatment time: 3 h
USP9X = USP9X (UniProt Q93008)
How it was run: (§1)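 HEK293T lysate (495 µg per sample, in Tris/CHAPS/IGEPAL buffer with protease inhibitors) was exposed in triplicate for 3 h to fragment at 200 µM or to vehicle, then to Biotin-Ahx-Ub-VS at 0.5 µM final for 1 h. Labelled DUBs were enriched on NeutrAvidin, digested with LysC and trypsin, and analysed by diaPASEF LC-MS/MS. Spectronaut label-free quantities were normalised to the global median, and values are average log2 ratios of fragment over vehicle from an unpaired t-test. Only proteins with ≥2 unique peptides were used.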

UniProt O00487 = molecular target: UniProt O00487
How it was run: as §1

UniProt O00507 = molecular target: UniProt O00507
How it was run: as §1

UniProt P51784 = molecular target: UniProt P51784
How it was run: as §1

UniProt Q5T2D3 = molecular target: T1, UniProt Q5T2D3
T1 sequence (whole entry): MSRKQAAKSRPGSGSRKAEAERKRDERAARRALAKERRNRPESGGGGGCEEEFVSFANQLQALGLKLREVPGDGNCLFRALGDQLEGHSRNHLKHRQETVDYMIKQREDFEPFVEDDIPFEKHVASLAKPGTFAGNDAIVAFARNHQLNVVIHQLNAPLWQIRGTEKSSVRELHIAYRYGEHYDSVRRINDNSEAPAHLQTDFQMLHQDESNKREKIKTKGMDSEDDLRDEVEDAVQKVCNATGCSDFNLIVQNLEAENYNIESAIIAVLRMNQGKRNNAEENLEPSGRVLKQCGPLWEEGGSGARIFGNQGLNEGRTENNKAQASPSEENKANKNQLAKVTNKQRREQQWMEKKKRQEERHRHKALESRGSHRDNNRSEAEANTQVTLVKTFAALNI
How it was run: as §1

UniProt Q8TE49 = molecular target: T2, UniProt Q8TE49
T2 sequence (whole entry): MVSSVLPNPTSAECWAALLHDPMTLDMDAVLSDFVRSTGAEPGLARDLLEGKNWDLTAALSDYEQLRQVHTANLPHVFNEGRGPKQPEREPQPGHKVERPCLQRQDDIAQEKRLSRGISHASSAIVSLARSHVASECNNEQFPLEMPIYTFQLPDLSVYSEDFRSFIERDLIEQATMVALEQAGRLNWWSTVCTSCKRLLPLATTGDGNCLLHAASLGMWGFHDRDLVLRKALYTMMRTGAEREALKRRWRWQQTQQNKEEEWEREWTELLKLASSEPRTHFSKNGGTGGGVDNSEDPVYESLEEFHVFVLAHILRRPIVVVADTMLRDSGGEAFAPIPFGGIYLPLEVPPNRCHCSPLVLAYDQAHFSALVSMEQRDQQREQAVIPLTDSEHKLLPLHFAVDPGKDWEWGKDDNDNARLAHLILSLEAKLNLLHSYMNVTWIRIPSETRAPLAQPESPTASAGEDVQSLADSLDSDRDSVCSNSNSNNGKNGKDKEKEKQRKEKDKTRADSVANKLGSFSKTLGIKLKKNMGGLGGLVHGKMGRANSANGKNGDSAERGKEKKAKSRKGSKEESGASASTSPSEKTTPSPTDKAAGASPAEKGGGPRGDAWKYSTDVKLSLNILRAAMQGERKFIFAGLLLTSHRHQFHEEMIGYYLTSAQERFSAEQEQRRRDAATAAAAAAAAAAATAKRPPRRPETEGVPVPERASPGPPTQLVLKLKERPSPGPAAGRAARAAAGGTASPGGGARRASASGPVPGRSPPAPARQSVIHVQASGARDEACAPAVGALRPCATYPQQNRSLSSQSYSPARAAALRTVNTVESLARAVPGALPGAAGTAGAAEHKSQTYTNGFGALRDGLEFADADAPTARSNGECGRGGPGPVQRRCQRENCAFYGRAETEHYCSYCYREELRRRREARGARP
How it was run: as §1

UniProt Q9P2H5 = molecular target: T3, UniProt Q9P2H5
T3 sequence (whole entry): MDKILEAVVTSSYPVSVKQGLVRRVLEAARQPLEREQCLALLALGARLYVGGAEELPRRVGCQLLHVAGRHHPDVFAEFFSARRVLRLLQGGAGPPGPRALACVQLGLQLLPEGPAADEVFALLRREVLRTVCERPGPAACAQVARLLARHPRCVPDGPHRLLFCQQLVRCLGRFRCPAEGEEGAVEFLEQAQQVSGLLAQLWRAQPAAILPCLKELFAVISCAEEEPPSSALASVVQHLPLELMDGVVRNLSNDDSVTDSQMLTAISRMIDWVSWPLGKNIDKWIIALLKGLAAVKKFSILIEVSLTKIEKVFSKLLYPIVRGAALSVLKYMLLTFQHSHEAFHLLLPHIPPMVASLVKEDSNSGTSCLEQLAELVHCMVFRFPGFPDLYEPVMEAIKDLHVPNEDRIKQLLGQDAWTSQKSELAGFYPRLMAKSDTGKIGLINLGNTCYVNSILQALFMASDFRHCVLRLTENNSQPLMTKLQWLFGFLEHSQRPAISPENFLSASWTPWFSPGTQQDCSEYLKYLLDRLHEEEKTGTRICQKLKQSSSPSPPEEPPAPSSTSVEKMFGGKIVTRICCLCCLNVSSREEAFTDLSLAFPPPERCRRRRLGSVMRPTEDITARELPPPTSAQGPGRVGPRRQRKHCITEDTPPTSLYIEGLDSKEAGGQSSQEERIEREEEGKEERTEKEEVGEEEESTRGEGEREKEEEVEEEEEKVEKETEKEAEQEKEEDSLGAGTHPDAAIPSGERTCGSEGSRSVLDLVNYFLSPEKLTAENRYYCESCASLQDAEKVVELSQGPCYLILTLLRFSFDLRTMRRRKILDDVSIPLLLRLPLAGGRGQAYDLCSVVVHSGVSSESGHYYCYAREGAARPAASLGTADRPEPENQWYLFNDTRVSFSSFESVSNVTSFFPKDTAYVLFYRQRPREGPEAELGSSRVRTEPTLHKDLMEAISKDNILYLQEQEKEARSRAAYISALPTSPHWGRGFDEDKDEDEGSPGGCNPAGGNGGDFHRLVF
How it was run: as §1

UniProt Q9UGI0 = molecular target: T4, UniProt Q9UGI0
T4 sequence (whole entry): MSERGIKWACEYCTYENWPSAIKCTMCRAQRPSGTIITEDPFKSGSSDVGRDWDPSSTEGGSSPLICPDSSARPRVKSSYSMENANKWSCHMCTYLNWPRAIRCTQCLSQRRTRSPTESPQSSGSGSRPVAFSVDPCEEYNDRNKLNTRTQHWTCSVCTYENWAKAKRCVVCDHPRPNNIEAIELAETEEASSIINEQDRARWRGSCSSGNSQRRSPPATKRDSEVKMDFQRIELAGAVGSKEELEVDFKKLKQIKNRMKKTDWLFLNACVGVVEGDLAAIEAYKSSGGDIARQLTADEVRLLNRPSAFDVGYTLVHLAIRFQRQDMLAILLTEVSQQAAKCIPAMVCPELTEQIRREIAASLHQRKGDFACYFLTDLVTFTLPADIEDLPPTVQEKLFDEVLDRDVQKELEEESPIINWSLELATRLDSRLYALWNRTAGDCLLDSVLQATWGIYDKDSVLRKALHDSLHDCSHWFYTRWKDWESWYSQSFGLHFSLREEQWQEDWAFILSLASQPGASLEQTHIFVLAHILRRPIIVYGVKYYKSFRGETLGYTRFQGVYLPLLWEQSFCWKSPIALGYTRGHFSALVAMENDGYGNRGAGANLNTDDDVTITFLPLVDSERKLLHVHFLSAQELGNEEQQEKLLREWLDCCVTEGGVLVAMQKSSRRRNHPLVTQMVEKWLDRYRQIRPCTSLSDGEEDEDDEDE
How it was run: as §1

YOD1 = molecular target: T5, YOD1 (UniProt Q5VVQ6)
T5 sequence (whole entry): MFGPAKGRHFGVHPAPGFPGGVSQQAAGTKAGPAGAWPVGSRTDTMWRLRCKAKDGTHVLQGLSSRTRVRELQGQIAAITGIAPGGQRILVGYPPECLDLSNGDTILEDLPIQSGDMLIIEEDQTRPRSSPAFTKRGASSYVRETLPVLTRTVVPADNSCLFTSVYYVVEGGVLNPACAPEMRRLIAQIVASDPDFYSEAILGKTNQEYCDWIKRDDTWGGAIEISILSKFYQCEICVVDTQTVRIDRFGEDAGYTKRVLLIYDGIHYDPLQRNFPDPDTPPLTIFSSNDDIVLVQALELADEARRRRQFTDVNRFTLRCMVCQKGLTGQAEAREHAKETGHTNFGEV
How it was run: as §1

Measured: log2 ratio of Biotin-Ahx-Ub-VS probe labelling

Sequence of UniProt O00487 (O00487 whole entry): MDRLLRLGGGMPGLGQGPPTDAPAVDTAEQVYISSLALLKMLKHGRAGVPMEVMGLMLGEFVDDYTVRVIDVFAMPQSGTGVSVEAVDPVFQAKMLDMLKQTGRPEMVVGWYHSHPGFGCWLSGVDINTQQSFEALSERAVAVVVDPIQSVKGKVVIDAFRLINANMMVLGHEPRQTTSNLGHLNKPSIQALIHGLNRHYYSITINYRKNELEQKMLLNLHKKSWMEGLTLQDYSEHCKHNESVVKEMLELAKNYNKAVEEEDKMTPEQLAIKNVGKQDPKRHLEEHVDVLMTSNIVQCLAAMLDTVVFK
Sequence of UniProt O00507 (O00507 whole entry): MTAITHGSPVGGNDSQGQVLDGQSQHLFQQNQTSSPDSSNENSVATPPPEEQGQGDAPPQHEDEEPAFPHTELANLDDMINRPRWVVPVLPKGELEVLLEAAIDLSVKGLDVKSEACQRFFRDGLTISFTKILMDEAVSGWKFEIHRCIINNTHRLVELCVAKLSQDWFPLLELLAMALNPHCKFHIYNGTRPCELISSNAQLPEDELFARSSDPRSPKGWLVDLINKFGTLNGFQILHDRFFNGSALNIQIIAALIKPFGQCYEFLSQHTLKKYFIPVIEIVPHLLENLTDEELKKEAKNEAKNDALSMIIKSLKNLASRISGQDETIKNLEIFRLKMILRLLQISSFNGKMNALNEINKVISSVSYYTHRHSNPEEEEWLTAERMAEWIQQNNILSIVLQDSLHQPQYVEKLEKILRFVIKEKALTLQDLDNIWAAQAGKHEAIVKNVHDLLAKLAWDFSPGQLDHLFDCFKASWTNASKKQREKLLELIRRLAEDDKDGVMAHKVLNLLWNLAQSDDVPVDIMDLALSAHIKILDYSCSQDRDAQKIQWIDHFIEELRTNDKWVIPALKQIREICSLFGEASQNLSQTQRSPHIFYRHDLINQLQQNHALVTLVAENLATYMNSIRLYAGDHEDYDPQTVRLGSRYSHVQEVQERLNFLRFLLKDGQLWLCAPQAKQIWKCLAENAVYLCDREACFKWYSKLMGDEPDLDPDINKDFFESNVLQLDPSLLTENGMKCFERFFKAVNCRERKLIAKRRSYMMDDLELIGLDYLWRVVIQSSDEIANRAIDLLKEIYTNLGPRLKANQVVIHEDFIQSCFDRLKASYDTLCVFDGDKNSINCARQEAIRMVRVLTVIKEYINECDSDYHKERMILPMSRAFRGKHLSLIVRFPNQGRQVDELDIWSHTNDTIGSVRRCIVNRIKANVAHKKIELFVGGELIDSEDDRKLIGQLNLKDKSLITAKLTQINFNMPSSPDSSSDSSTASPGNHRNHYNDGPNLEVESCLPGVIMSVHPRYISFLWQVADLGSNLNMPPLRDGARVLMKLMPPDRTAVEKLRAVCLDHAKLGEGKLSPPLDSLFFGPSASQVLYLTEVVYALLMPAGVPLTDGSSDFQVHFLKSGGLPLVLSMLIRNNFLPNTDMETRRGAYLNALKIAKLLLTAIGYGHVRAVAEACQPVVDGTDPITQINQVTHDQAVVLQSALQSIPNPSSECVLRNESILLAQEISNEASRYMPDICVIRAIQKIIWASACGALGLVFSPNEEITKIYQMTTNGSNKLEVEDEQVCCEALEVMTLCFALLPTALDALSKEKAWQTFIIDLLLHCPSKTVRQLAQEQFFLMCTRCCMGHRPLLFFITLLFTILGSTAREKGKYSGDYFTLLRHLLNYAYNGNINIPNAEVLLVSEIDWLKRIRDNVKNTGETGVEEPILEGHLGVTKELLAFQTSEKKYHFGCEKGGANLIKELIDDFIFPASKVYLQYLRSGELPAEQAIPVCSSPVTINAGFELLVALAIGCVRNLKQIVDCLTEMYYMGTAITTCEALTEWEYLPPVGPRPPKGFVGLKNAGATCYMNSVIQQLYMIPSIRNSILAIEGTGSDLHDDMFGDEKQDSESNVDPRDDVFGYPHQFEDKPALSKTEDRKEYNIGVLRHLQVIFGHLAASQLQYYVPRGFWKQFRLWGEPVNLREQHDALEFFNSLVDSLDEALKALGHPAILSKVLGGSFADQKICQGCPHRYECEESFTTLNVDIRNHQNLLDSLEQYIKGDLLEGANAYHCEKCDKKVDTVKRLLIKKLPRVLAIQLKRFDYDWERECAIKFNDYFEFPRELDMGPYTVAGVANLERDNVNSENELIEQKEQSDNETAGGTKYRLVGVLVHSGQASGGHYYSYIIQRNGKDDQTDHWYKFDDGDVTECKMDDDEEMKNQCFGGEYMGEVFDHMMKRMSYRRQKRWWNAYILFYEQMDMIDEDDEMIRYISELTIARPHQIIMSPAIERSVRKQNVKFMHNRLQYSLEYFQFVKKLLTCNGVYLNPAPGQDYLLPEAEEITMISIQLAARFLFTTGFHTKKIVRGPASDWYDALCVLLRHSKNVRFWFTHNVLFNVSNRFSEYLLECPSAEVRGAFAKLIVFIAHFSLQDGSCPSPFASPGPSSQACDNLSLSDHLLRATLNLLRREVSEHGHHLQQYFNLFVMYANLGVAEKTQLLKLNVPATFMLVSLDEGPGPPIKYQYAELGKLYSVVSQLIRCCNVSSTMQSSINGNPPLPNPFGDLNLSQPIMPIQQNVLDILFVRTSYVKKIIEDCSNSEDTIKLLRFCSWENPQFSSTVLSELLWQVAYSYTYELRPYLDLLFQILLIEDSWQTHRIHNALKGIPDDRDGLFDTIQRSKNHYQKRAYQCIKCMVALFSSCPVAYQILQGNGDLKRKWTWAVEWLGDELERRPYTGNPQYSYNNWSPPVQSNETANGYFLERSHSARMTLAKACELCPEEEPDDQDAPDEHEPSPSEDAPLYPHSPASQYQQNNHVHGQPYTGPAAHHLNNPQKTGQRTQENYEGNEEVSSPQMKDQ
Sequence of UniProt P51784 (P51784 whole entry): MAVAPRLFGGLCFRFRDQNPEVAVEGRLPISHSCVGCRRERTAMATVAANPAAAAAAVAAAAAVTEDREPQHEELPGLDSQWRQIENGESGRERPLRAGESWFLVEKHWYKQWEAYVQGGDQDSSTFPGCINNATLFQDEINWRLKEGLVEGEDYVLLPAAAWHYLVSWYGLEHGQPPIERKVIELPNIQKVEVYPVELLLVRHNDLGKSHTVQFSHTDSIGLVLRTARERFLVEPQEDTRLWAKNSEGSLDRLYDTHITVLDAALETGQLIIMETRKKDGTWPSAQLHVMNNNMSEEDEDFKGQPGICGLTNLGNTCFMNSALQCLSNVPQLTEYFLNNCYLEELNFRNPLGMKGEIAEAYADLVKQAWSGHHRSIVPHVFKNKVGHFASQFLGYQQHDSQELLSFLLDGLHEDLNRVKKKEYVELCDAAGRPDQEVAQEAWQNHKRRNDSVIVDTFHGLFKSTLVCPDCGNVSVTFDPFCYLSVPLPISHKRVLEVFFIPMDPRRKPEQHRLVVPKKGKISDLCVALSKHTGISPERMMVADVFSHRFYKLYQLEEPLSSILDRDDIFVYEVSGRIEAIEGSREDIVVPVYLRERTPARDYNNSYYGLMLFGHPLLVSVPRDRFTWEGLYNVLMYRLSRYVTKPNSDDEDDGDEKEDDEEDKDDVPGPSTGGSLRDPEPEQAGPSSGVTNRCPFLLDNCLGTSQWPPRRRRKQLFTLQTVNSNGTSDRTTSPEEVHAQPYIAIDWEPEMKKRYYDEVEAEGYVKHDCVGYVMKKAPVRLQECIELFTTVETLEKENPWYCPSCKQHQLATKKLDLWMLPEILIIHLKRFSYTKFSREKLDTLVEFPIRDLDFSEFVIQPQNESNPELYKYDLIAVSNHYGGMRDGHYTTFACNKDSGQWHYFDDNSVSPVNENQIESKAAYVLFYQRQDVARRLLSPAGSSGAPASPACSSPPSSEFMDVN

Cc1ncc2c(n1)CCN(C(=O)CCl)C2
inactive: USP9X -0.246 | UniProt O00487 0.0218 | UniProt O00507 0.136 | UniProt P51784 0.000874 | UniProt Q5T2D3 -0.239 | UniProt Q8TE49 -0.624 | UniProt Q9P2H5 -0.422 | UniProt Q9UGI0 -0.458 | YOD1 0.165
